Data on 33 molecules can be found in ChEMBL document CHEMBL3433997, “St. Jude Leishmania screening dataset” (2016).

Values joined by “and” are separate entries in the source; they are usually repeats but may differ in a detail not shown here. Equal entries are not always repeated.

What all share (format): functional
The target in assay [1] is Solute carrier family 2, facilitated glucose transporter member 1 (Homo sapiens) (UniProt P11166). Description: ST_JUDE_LEISH: Cytotoxicity at 2uM final concentration against transgenic Leishmania Mexicana promastigotes LmGLUT1 that are glucose transport deficient and complemented with the human glucose transporter GLUT1. Activity is measured by DNA content using SYBR green in vitro.
Sequence of Solute carrier family 2, facilitated glucose transporter member 1 (Homo sapiens) (P11166 whole entry): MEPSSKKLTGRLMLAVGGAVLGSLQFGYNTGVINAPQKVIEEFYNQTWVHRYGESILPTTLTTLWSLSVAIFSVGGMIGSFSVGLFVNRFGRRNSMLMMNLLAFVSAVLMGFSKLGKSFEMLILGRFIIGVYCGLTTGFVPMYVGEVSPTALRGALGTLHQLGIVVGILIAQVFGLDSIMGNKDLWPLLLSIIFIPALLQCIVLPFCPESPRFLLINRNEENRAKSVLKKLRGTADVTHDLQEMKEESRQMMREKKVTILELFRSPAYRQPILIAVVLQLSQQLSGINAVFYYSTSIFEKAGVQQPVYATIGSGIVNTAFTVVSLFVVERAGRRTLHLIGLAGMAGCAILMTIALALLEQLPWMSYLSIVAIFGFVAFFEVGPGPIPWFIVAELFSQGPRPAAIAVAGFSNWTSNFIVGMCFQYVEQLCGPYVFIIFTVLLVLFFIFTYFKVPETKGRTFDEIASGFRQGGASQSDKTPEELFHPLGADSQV

Assay [2] concerns the target Hexose transporter 1 (Plasmodium falciparum) (UniProt O97467). Description: ST_JUDE_LEISH: Cytotoxicity at 2uM final concentration against transgenic Leishmania Mexicana promastigotes LmPfHT that are glucose transport deficient and complemented with the Plasmodium falciparum hexose transporter. Activity is measured by DNA content using SYBR green in vitro.
Assay [3] concerns the target Glucose transporter (Leishmania mexicana) (UniProt O61059). Description: ST_JUDE_LEISH: Cytotoxicity at 2uM final concentration against transgenic Leishmania Mexicana promastigotes LmGT2 that are glucose transport deficient and complemented with the L. Mexicana glucose transporter 2. Activity is measured by DNA content using SYBR green in vitro.

Regarding `C=CCOC(=O)N1CCC(CNCc2cccc(-c3cccc(-c4nc5ccccc5[nH]4)c3)c2)C1` (centres undefined), the values for the inhibition in assay [1], in assay [2] and in assay [3] were -1.85%, 5.8% and 0.62%, respectively.
Taken in the same sequence, the figures for `COc1ccc(-c2cccc(NC(=O)c3cccc(C#N)c3)c2)cc1CN1CCCC1` were 12.1%, 15.9% and 5.27%.
For the molecule `Cn1cc(C2CCN(CCCCNC(=O)c3ccc(-c4ccc(C(F)(F)F)cc4)c(CO)c3)CC2)c2ccccc21`, the inhibition worked out at 4.11% in assay [1], 3.1% in assay [2] and 2.35% in assay [3].
Taken in the same sequence, the figures for `CCOC(=O)Nc1cc(-c2csc(N=C(N)N)n2)cc([N+](=O)[O-])c1` were 0.23%, 0.58% and 1.09%.
Taken in the same sequence, the figures for `COc1ccc2c(c1)CC1CN(CCCCNC(=O)c3ccc(NC(=O)c4cc(Cl)cc(Cl)c4)cc3)CCN1C2` (centres undefined) were 3.25%, 4.38% and 3.79%.
Consider `Nc1cccc(CNCc2ccc(-c3ccc(-c4nc5cc(C(F)(F)F)ccc5[nH]4)s3)cc2)c1`, for which the values for the inhibition in assay [1], in assay [2] and in assay [3] were 2.29%, 1.24% and 0.65%, respectively.
For the molecule `CCCc1cc(Cc2cnc(N)nc2N)cc(OCCCCCC(=O)O)c1OC`, the inhibition was 1.55% in assay [1], 0.18% in assay [2] and 0.67% in assay [3].
Taken in the same sequence, the figures for `Fc1ccc(OC2CN(c3nccc(NCc4ccccc4Cl)n3)C2)cc1` were 3.81%, 2.84% and -0.6%.
As to `O=C(NCCCCN1CCCC2c3ccc(O)cc3CCC21)c1ccc(-c2ccccc2)cc1` (centres undefined), the inhibition in assay [1] is 0.24% and 13.2%; in assay [2], 1.39% and 1.92%; in assay [3], 0.13% and -0.76%.
Turning to `Cc1cccc(-c2nn(-c3ccccc3)cc2C(=O)Nc2nnc(C)o2)c1`, the inhibition is -1.38% in assay [1], -1.47% in assay [2] and 2.67% in assay [3].
Regarding `Cc1cc(C)nc(-n2[nH]c(C)c(Cc3ccc(C(C)(C)C)cc3)c2=O)n1`, the results for the inhibition in assay [1], in assay [2] and in assay [3] were 4.87%, 5.45% and 2.9%, respectively.
Regarding `Oc1ccc(CCNc2nc(NCCCOc3ccccc3-c3ccc(F)cc3)nc(N3CCNCC3)n2)cc1`, the inhibition in assay [1] worked out at 13.3%; in assay [2], 14.8%; in assay [3] it was 9.28%.
With `Cc1nc(-c2nc(NCCc3c(C)noc3C)ncc2-c2ccsc2)sc1C`, the figures for the inhibition in assay [1], in assay [2] and in assay [3] were 1.02%, 1.58% and 2.5%, respectively.
The corresponding values for `Cc1cccc2nc(-c3ccc(-c4ccc(CNCc5cnn(-c6ccccc6)n5)cc4)s3)[nH]c12` are -1.78%, -1.57% and -1.83%.
Turning to `Cc1[nH]c(C)c(-c2ccc(/C=C/c3ccccn3)cc2)c(=O)c1Cl`, the inhibition worked out at 4.28% in assay [1], 4.49% in assay [2] and 5.12% in assay [3].
The corresponding values for `O=C(O)C1CC(=O)N(c2ccc(Cl)cc2)C1` (centres undefined) are -1.68%, -0.45% and -1.26%.
In the case of `Cc1ccccc1OCC(=O)Nc1ccc(-c2nc3cc4ccccc4cc3[nH]2)cc1`, the inhibition stood at 7.32% in assay [1], 3.71% in assay [2] and 4.05% in assay [3].
Taken in the same sequence, the figures for `COc1cccc(Nc2nccc(NCC(O)c3cccc(C(F)(F)F)c3)n2)c1` (centres undefined) were 4.86%, 5.48% and 1.78%.
Taken in the same sequence, the figures for `O=c1ccc2ccc(F)c3c2n1CC3CN1CCC(NCc2ccc(-c3cccc(Cl)c3)nc2)CC1` (centres undefined) were 26.2%, 21.3% and 14.9%.
Taken in the same sequence, the figures for `O=C(Nc1cccc(N2CCC(NCCCn3ccnc3)CC2)c1)c1cccc(C(F)(F)F)c1` were 0.98%, -0.71% and 3.8%.
As to `CCCCCCCCc1c(C)nc(C)c(C#N)c1O`, the figures for the inhibition in assay [1], in assay [2] and in assay [3] were 5.8%, 6.51% and 5.78%, respectively.
For the molecule `CCOC(=O)c1ccc(NC(=O)N[C@@H](Cc2ccc(O)cc2)C(=O)NC2CCN(Cc3ccc4c(c3)OCO4)CC2)cc1`, the inhibition in assay [1] is 0.57%; in assay [2], 2.47%; in assay [3], 0.58%.
With `Cc1cc(NC(=O)c2cccs2)ccc1OC1CCN(Cc2ccccc2)CC1`, the inhibition worked out at 3.33% in assay [1], 3.27% in assay [2] and 3.22% in assay [3].
The corresponding values for `Cc1ccc(C)c(Cn2ccc3nc(N)nc(N)c32)c1` are 2.05%, 1.94% and -0.67%.
`COc1cc(C(C)C)ccc1N1CCN(CCCCNC(=O)c2ccc(NC(=O)c3ccc(Cl)cc3)cc2)CC1`: the inhibition in assay [1] came to 4.1%; in assay [2], 1.59%; in assay [3] it was 2.26%.
For the molecule `O=C(/C=C/c1ccc(Cl)c(Cl)c1)NCCCCCN1CCC(CCNC(=O)/C=C/c2cc(C(F)(F)F)ccc2F)CC1`, the inhibition was -4.09% in assay [1], -2.42% in assay [2] and 2.28% in assay [3].
On to `CCOCc1cnc(C)nc1CNC(=O)c1c(C)[nH]c2ccc(C)cc12`, for which the inhibition in assay [1] came to 0.96%; in assay [2] it was 0.7%; in assay [3], 1.12%.
With `COc1cc2nc(NCc3nc4ccccc4[nH]3)nc(N)c2cc1OC`, the inhibition in assay [1] came to 11%; in assay [2], 11.9%; in assay [3], 10.3%.
As for `Cc1cc(N[C@@H](CC(C)C)C(=O)NC2CCCC2)nc(NCC2CCCCC2)n1`, the inhibition in assay [1] was 3.95%; in assay [2] it was 3.89%; in assay [3], 0.25%.
On to `COc1ccc(-c2cccc(NC(=O)c3ccc(C#N)cc3)c2)cc1CN1CCN(C)CC1`, for which the inhibition came to 16.1% in assay [1], 14.8% in assay [2] and 11.3% in assay [3].
Taken in the same sequence, the figures for `CC(C)Oc1ccc(CCCON2C(=N)N=C(N)NC2(C)C)cc1` were 20.8%, 28.2% and 19%.
Taken in the same sequence, the figures for `O=c1cc(NCCC(CNCc2ccc(Br)o2)NCc2cc(Br)cc(Br)c2)[nH]c2ccccc12` (centres undefined) were 8.13%, 8.45% and 6.87%.
For the molecule `COc1ccc2nccc([C@@H](O)CN3CCC(NC(=O)C(c4ccsc4)N4CCN(c5ccccc5)CC4)CC3)c2c1` (some centres undefined), the inhibition was found to be 4.17% in assay [1], 3.07% in assay [2] and 1.54% in assay [3].
